# From PubChem BioAssay AID1159580 (chemical genetic matrix, 2015)
# About 2,000 (36%) of roughly 5,500 compounds were called active. Inconclusive results (about 18%) are left out. The list shows a part of the results. A number with no mark means an inactive call. Rule as the data show it: active = normalized growth mostly below about 0.91 (no sharp cut-off); inconclusive = no clear call, values can overlap the other calls; inactive = mostly above about 0.92.
# Assay: chemical genetic growth profiling, strain panel (AID 1159580);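 also: tested at 20 µM; growth read once vehicle control cultures reached saturation at 30 °C; 1 = growth at the plate median or of vehicle wells; lower values mean less growth of the strain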
# Conditions: S. cerevisiae deletion strains, growth OD
# [1] = locus YAL040C, strain CLN3, hits give low values
# [2] = locus YCL061C, strain MRC1 (second series), hits give low values
# [3] = locus YDR363W, strain ESC2, hits give low values
# [4] = locus YER002W, strain NOP16, hits give low values
# [5] = locus YMR263W, strain SAP30, hits give low values
# [6] = locus YNL175C, strain NOP13, hits give low values
# [7] = locus YNL224C, strain SQS1, hits give low values
# [8] = locus YNL322C, strain KRE1, hits give low values
# [9] = locus YOR083W, strain WHI5 (second series), hits give low values
# [10] = locus YPL055C, strain LGE1, hits give low values
# [11] = locus YPL241C, strain CIN2, hits give low values
structure (smiles),measurement,setting,value
CN=C(NC#N)Nc1ccc(C2=NNC(=O)CC2C)cc1 (stereo not given),normalized growth,[1],1.08
same,normalized growth,[2],0.999
same,normalized growth,"locus YDR150W, strain NUM1, hits give low values",1.01
same,normalized growth,[3],1.01
same,normalized growth,[4],0.986
same,normalized growth,"locus YGR078C, strain PAC10, hits give low values",1
same,normalized growth,[5],1
same,normalized growth,"locus YMR307W, strain GAS1, hits give low values",1
same,normalized growth,"locus YNL128W, strain TEP1, hits give low values",1
same,normalized growth,[6],0.995
same,normalized growth,"locus YNL197C, strain WHI3, hits give low values",0.994
same,normalized growth,[7],0.994
same,normalized growth,[8],0.986
same,normalized growth,[9],1
same,normalized growth,[10],0.996
same,normalized growth,[11],0.998
Cc1o[nH]c(=O)c1CC(N)C(=O)O (stereo not given),normalized growth,"locus YAL013W, strain DEP1, hits give low values",0.998
same,normalized growth,[1],1
same,normalized growth,[2],1
same,normalized growth,[3],1.01
same,normalized growth,[4],0.997
same,normalized growth,"locus YGR229C, strain SMI1, hits give low values",0.995
same,normalized growth,[5],0.999
same,normalized growth,"locus YNL153C, strain GIM3, hits give low values",0.989
same,normalized growth,[6],1
same,normalized growth,[7],1.01
same,normalized growth,[8],1.01
same,normalized growth,[9],0.982
same,normalized growth,[10],1
same,normalized growth,[11],1.01
COC1CC2CCC(C)C(O)(O2)C(=O)C(=O)N2CCCCC2C(=O)OC(C(C)CC2CCC(O)C(OC)C2)CC(=O)C(C)/C=C(\C)C(O)C(OC)C(=O)C(C)CC(C)/C=C/C=C/C=C/1C (stereo not given),normalized growth,"locus YAL021C, strain ccr4, hits give low values",0.0589 (active)
same,normalized growth,"locus YAL026C, strain drs2, hits give low values",0.0607 (active)
same,normalized growth,"locus YAL030W, strain snc1, hits give low values",0.057 (active)
same,normalized growth,"locus YBL061C, strain skt5, hits give low values",0.0636 (active)
same,normalized growth,"locus YBR009C, strain hhf1, hits give low values",0.0589 (active)
same,normalized growth,"locus YBR023C, strain chs3, hits give low values",0.0647 (active)
same,normalized growth,"locus YBR171W, strain sec66, hits give low values",0.0879 (active)
same,normalized growth,"locus YBR231C, strain swc5, hits give low values",0.0671 (active)
same,normalized growth,"locus YBR279W, strain paf1, hits give low values",0.061 (active)
same,normalized growth,"locus YCL011C, strain gbp2, hits give low values",0.0563 (active)
same,normalized growth,"locus YCL016C, strain dcc1, hits give low values",0.064 (active)
same,normalized growth,"locus YCL061C, strain MRC1, hits give low values",0.0664 (active)
same,normalized growth,"locus YCL069W, strain vba3, hits give low values",0.0634 (active)
same,normalized growth,"locus YCR088W, strain abp1, hits give low values",0.0633 (active)
same,normalized growth,"locus YDL005C, strain med2, hits give low values",0.105 (active)
same,normalized growth,"locus YDL040C, strain nat1, hits give low values",0.062 (active)
same,normalized growth,"locus YDR001C, strain nth1, hits give low values",0.062 (active)
same,normalized growth,"locus YDR069C, strain doa4, hits give low values",0.0638 (active)
same,normalized growth,"locus YDR137W, strain rgp1, hits give low values",0.108 (active)
same,normalized growth,"locus YDR159W, strain sac3, hits give low values",0.0822 (active)
same,normalized growth,"locus YDR195W, strain ref2",0.107 (active)
same,normalized growth,"locus YDR297W, strain sur2, hits give low values",0.0574 (active)
same,normalized growth,"locus YDR334W, strain swr1, hits give low values",0.0661 (active)
same,normalized growth,"locus YDR335W, strain msn5, hits give low values",0.0641 (active)
same,normalized growth,"locus YDR392W, strain spt3, hits give low values",0.0747 (active)
same,normalized growth,"locus YEL003W, strain gim4, hits give low values",0.0561 (active)
same,normalized growth,"locus YEL037C, strain rad23, hits give low values",0.06 (active)
same,normalized growth,"locus YEL061C, strain CIN8 (second series), hits give low values",0.0638 (active)
same,normalized growth,"locus YER015W, strain faa2, hits give low values",0.063 (active)
same,normalized growth,"locus YER016W, strain bim1, hits give low values",0.0636 (active)
same,normalized growth,"locus YER111C, strain swi4, hits give low values",0.0777 (active)
same,normalized growth,"locus YER155C, strain BEM2 (second series), hits give low values",0.0886 (active)
same,normalized growth,"locus YFR010W, strain ubp6, hits give low values",0.0722 (active)
same,normalized growth,"locus YGL167C, strain pmr1, hits give low values",0.106 (active)
same,normalized growth,"locus YGL173C, strain kem1, hits give low values",0.0674 (active)
same,normalized growth,"locus YGL227W, strain vid30, hits give low values",0.0637 (active)
same,normalized growth,"locus YGL240W, strain doc1, hits give low values",0.0777 (active)
same,normalized growth,"locus YGL253W, strain hxk2, hits give low values",0.0553 (active)
same,normalized growth,"locus YHR013C, strain ard1, hits give low values",0.0984 (active)
same,normalized growth,"locus YHR027C, strain rpn1, hits give low values",0.0663 (active)
same,normalized growth,"locus YHR030C, strain SLT2, hits give low values",0.0959 (active)
same,normalized growth,"locus YHR079C, strain IRE1, hits give low values",0.1 (active)
same,normalized growth,"locus YHR142W, strain chs7, hits give low values",0.0702 (active)
same,normalized growth,"locus YJL092W, strain hpr5, hits give low values",0.0602 (active)
same,normalized growth,"locus YJL095W, strain BCK1 (second series), hits give low values",0.0568 (active)
same,normalized growth,"locus YJL095W, strain BCK1, hits give low values",0.0941 (active)
same,normalized growth,"locus YJL115W, strain asf1, hits give low values",0.0785 (active)
same,normalized growth,"locus YJL129C, strain trk1, hits give low values",0.083 (active)
same,normalized growth,"locus YJL154C, strain vps35, hits give low values",0.0627 (active)
same,normalized growth,"locus YJL164C, strain tpk1, hits give low values",0.0565 (active)
same,normalized growth,"locus YJL166W, strain qcr8, hits give low values",0.0582 (active)
same,normalized growth,"locus YJL187C, strain SWE1, hits give low values",0.0583 (active)
same,normalized growth,"locus YJR066W, strain TOR1, hits give low values",0.00105 (active)
same,normalized growth,"locus YKL160W, strain elf1, hits give low values",0.0628 (active)
same,normalized growth,"locus YKR026C, strain gcn3, hits give low values",0.0857 (active)
same,normalized growth,"locus YKR091W, strain srl3, hits give low values",0.063 (active)
same,normalized growth,"locus YLL001W, strain dnm1, hits give low values",0.0594 (active)
same,normalized growth,"locus YLL026W, hits give low values",0.0565 (active)
same,normalized growth,"locus YLL041C, strain sdh2, hits give low values",0.0584 (active)
same,normalized growth,"locus YLR027C, strain aat2, hits give low values",0.056 (active)
same,normalized growth,"locus YLR113W, strain HOG1, hits give low values",0.116 (active)
same,normalized growth,"locus YLR221C, strain rsa3, hits give low values",0.0587 (active)
same,normalized growth,"locus YLR258W, strain gsy2, hits give low values",0.0578 (active)
same,normalized growth,"locus YLR262C, strain YPT6 (second series), hits give low values",0.0827 (active)
same,normalized growth,"locus YLR320W, strain mms22, hits give low values",0.0745 (active)
same,normalized growth,"locus YLR342W, strain FKS1, hits give low values",0.0654 (active)
same,normalized growth,"locus YLR357W, strain rsc2, hits give low values",0.123 (active)
same,normalized growth,"locus YLR370C, strain arc18, hits give low values",0.0626 (active)
same,normalized growth,"locus YLR384C, strain iki3, hits give low values",0.0638 (active)
same,normalized growth,"locus YML120C, strain ndi1, hits give low values",0.0575 (active)
same,normalized growth,"locus YMR058W, strain fet3, hits give low values",0.0611 (active)
same,normalized growth,"locus YMR125W, strain sto1, hits give low values",0.0751 (active)
same,normalized growth,"locus YMR129W, hits give low values",0.0593 (active)
same,normalized growth,"locus YMR205C, strain PFK2, hits give low values",0.077 (active)
same,normalized growth,"locus YMR231W, strain pep5, hits give low values",0.0735 (active)
same,normalized growth,"locus YNL071W, strain lat1, hits give low values",0.0603 (active)
same,normalized growth,"locus YNL183C, strain NPR1, hits give low values",0.00606 (active)
same,normalized growth,"locus YNL209W, strain ssb2, hits give low values",0.0636 (active)
same,normalized growth,"locus YNL248C, strain rpa49, hits give low values",0.0637 (active)
same,normalized growth,"locus YNL322C, strain KRE1 (second series), hits give low values",0.0917 (active)
same,normalized growth,"locus YNR049C, strain mso1, hits give low values",0.0601 (active)
same,normalized growth,"locus YOR001W, strain rrp6, hits give low values",0.0618 (active)
same,normalized growth,"locus YOR070C, strain gyp1, hits give low values",0.0602 (active)
same,normalized growth,"locus YOR080W, strain dia2, hits give low values",0.0718 (active)
same,normalized growth,"locus YOR083W, strain WHI5, hits give low values",0.0613 (active)
same,normalized growth,"locus YOR106W, strain vam3, hits give low values",0.0579 (active)
same,normalized growth,"locus YOR231W, strain MKK1, hits give low values",0.101 (active)
same,normalized growth,"locus YOR265W, strain rbl2, hits give low values",0.062 (active)
same,normalized growth,"locus YOR270C, strain vph1, hits give low values",0.0796 (active)
same,normalized growth,"locus YOR290C, strain snf2, hits give low values",0.0616 (active)
same,normalized growth,"locus YPL051W, strain arl3, hits give low values",0.0737 (active)
same,normalized growth,"locus YPL078C, strain atp4, hits give low values",0.0674 (active)
same,normalized growth,"locus YPL106C, strain sse1, hits give low values",0.0858 (active)
same,normalized growth,"locus YPL240C, strain hsp82, hits give low values",0.0583 (active)
same,normalized growth,"locus YPL256C, strain CLN2, hits give low values",0.117 (active)
